A selection: hits, their analogues and other compounds. The true share with any hit is near 3.4%.
TEAD-YAP inh = TEAD-YAP interaction inhibition | 640,000 compounds, 1.4% hits | inhibition, % at 9.12 µM | HEK-TIYL cells, TEAD-Gal4/YAP UAS-luciferase luminescence; in the data active = inhibition above about 32%;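 note: 0% = median of test compound wells and 100% = reference inhibitor wells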
GPR151 ag = activates the human receptor GPR151. activation, % at 11.2 µM. PathHunter beta-arrestin GPR151 cells, luminescence. 650,000 compounds, 1% hits; in the data active = activation above about 4.9%;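 note: 0% = median of compound wells and 100% = cells with positive control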
MITF primary = blocks human microphthalmia-associated transcription factor. O75030. AlphaScreen MITF homodimerization, bead proximity signal. inhibition, % at 2.6 µM. 650,000 compounds, 0.91% hits. AID 1259374; in the data active = inhibition above about 50%;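 note: 0% = vehicle wells with protein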
Target sequence (O75030 whole entry, looked up): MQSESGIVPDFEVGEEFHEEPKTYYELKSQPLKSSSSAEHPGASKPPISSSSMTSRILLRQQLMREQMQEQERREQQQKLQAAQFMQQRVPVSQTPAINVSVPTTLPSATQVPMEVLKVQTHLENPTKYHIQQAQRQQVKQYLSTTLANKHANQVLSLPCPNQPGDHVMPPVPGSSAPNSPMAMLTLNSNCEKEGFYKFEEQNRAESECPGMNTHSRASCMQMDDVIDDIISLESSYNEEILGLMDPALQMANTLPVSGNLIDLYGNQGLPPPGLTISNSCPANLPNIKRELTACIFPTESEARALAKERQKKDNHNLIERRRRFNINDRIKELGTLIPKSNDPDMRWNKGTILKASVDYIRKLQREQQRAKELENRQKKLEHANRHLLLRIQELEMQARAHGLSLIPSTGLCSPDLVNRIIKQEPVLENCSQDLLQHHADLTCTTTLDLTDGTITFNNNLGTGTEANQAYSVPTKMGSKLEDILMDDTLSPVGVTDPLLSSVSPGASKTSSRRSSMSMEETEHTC
FBW7 act = human FBW7 E3 ligase activation, primary screen; Q969H0; AlphaScreen FBW7–phospho-cyclin E peptide binding, activator screen; normalized activity (activation), % at 26.1 µM; 650,000 compounds, 0.13% hits; in the data active = normalized activity above about 1.9%;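 note: purified mutant Fbw7 with reduced substrate affinity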
GPR151 confirm = confirmation of human GPR151 activators. activation, % at 11.2 µM. 6,700 tested, under 10 active. AID 1508609. GPR151 PathHunter beta-arrestin cells, luminescence, 90 min; % of EA-reagent control over plate median. shares compounds with GPR151 ag;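 active = mean percent activation across replicates above the confirmation screen cutoff of 4.91%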
GPR119 ag = counter-screen for GPR151 activators: effect on human GPR119; GPR119 PathHunter beta-arrestin cells, luminescence, 90 min; 0 = compound-well median, 100 = enzyme-acceptor control; activation, % at 11.2 µM; shares compounds with GPR151 ag; AID 1508611; 6,700 compounds, 0.3% hits;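 active = mean percent activation in the counterscreen above 29.09%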;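 note: counterscreen on off-target GPR119 to flag nonselective hits from the GPR151 activator screen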
The depositor's hits bear a star.

Screening COc1cc(Nc2nc(SCc3ccncc3)nc3ccccc23)cc(OC)c1 returned TEAD-YAP inh 2, GPR151 ag 0, MITF primary 6 and FBW7 act 0.
Screening CC(C(=O)Nc1ccc(S(=O)(=O)N2CCCC2)cc1)N1CCN(c2ccccc2)CC1 (centres undefined) returned TEAD-YAP inh 12, GPR151 ag 0, MITF primary 0 and FBW7 act 0.
Screening CCCCc1ccc(NC(=O)C(=O)N/N=C/c2cc(OC)ccc2OC)cc1 returned TEAD-YAP inh 5, GPR151 ag 1, MITF primary -7 and FBW7 act 0.
Screening COc1cccc(CC(=O)N2CCC3(CC2)OCc2ccccc2O3)c1 returned TEAD-YAP inh -6, GPR151 ag 0, MITF primary 18 and FBW7 act 0.
`Cc1ccc(NC(=O)Nc2nnc(COc3ccc(Br)cc3)s2)cc1` gave TEAD-YAP inh -1, GPR151 ag -1, MITF primary 9 and FBW7 act 0.
For COC(=O)C1=C(C)N(c2ccc(C(C)C)cc2)C(=O)/C1=C\c1ccco1 the results were TEAD-YAP inh 29, GPR151 ag 6.0*, MITF primary 11, FBW7 act 0, GPR151 confirm 0 and GPR119 ag 12.
Cc1ccc([N+](=O)[O-])cc1-c1ccc(/C=C2/C(=O)NC(=O)N(Cc3ccco3)C2=O)o1 was read as TEAD-YAP inh -3, GPR151 ag 0, MITF primary 43 and FBW7 act 0.
Screening c1ccc(Oc2cccc(C(N3CCOCC3)N3CCOCC3)c2)cc1 returned TEAD-YAP inh 3, GPR151 ag 0, MITF primary -12 and FBW7 act 0.
`CCOC(=O)/C=C1/Nc2ccccc2C(c2ccccc2)(c2ccccc2)N1` gave TEAD-YAP inh 13, GPR151 ag 0, MITF primary 3 and FBW7 act 0.
Screening CCNc1nc(NCC)n2c(SCC(=O)Nc3ccc(C)cc3C)nnc2n1 returned TEAD-YAP inh 12, GPR151 ag 2, MITF primary -4 and FBW7 act 0.
Screening COC(=O)c1cc(-c2c(C)nn(-c3ccccc3)c2C)n[nH]1 returned TEAD-YAP inh -21, GPR151 ag 0, MITF primary -13 and FBW7 act 0.
Cc1ccc(NC(=O)COc2cccc3c2CCN(Cc2cccnc2)C3=O)c(C)c1 was read as TEAD-YAP inh -2, GPR151 ag 5.4*, MITF primary 6, FBW7 act 0, GPR151 confirm 2 and GPR119 ag 4.
For CC(C)NC(=O)c1cc(=O)[nH]c2ccc(S(=O)(=O)N3CCCC3)cc12 the results were TEAD-YAP inh 9, GPR151 ag 6.3*, MITF primary 13, FBW7 act 1, GPR151 confirm 0 and GPR119 ag -1.
`CCOc1cc2[nH]c(=O)n(Cc3cccc(OC)c3)c(=O)c2cc1OCC` gave TEAD-YAP inh 5, GPR151 ag 8.5*, MITF primary -3, FBW7 act 0, GPR151 confirm 0 and GPR119 ag -8.
Cc1ccc(Nc2ncnc3sc4c(c23)CCCC4)cc1 was read as TEAD-YAP inh 5, GPR151 ag 20*, MITF primary 17, FBW7 act 0, GPR151 confirm 1 and GPR119 ag -2.
`Cn1c(=O)c2c(SCC(=O)O)nc(-c3ccccc3Cl)nc2n(C)c1=O` gave TEAD-YAP inh -2, GPR151 ag 4.9*, MITF primary -3, FBW7 act 0, GPR151 confirm -1 and GPR119 ag 0.
Screening Nc1ncc(Br)cc1S(=O)(=O)N1CCN(C2CCCCC2)CC1 returned TEAD-YAP inh 4, GPR151 ag 13*, MITF primary 4, FBW7 act 0, GPR151 confirm 1 and GPR119 ag 10.
`CC1(C)CC(=O)C(C=NCCc2cccc(Cl)c2)=C(O)C1` gave TEAD-YAP inh 21, GPR151 ag 5.4*, MITF primary 6, FBW7 act 0, GPR151 confirm -1 and GPR119 ag -16.
`O=C1CN(c2ccc(Cl)cc2)S(=O)(=O)c2ccccc2N1` gave TEAD-YAP inh -6, GPR151 ag 5.6*, MITF primary 2, FBW7 act 0, GPR151 confirm 1 and GPR119 ag -3.
Screening CC(C)(C)c1ccc(OCCCC(=O)Nc2sc3c(c2C(N)=O)CCCC3)cc1 returned TEAD-YAP inh 1, GPR151 ag 6.5*, MITF primary 12, FBW7 act 0, GPR151 confirm 0 and GPR119 ag 8.
For NS(=O)(=O)c1ccc(CCNC(=O)CN2C(=O)C3C4C=CC(C4)C3C2=O)cc1 (centres undefined) the results were TEAD-YAP inh 6, GPR151 ag 8.1*, MITF primary 14, FBW7 act 0, GPR151 confirm 0 and GPR119 ag -11.
For COC(=O)C(C)N1C(=O)S/C(=C/c2cccn2C)C1=O (centres undefined) the results were TEAD-YAP inh -7, GPR151 ag 5.5*, MITF primary 11, FBW7 act 0, GPR151 confirm 0 and GPR119 ag 6.
CCOC(=O)CSc1nn2c(=O)c(C)nnc2s1 was read as TEAD-YAP inh -4, GPR151 ag -1, MITF primary 3 and FBW7 act 0.
Screening O=C(Nc1nc(-c2cccnc2)cs1)C1COc2ccccc2O1 (centres undefined) returned TEAD-YAP inh -8, GPR151 ag 0, MITF primary 11 and FBW7 act 0.
N=C1C(c2nc3ccccc3[nH]2)=C(O)CN1CCc1ccccc1 was read as TEAD-YAP inh -20, GPR151 ag 5.3*, MITF primary 4, FBW7 act 0, GPR151 confirm 0 and GPR119 ag -3.
CCCNC(=O)CSc1nccn1Cc1ccc(F)cc1 was read as TEAD-YAP inh -4, GPR151 ag 5.7*, MITF primary -10, FBW7 act 0, GPR151 confirm 1 and GPR119 ag 11.
Screening COc1ccccc1N1CCN(CCCCCCN)CC1 returned TEAD-YAP inh 7, GPR151 ag 0, MITF primary 6 and FBW7 act 0.
O=C(O)/C=C/C(=O)N(CC12CC3CC(CC(C3)C1)C2)C1CC(=O)N(c2cccc(Cl)c2)C1=O (centres undefined) was read as TEAD-YAP inh -3, GPR151 ag 1, MITF primary 8 and FBW7 act 0.
Screening Cn1c(=O)n(C)c2cc(NS(=O)(=O)c3ccc(C(C)(C)C)cc3)ccc21 returned TEAD-YAP inh 25, GPR151 ag 1, MITF primary 17 and FBW7 act 0.
N#CC1=C(N)OC(c2ccccc2)=C(n2cnc([N+](=O)[O-])c2)C1c1cccnc1 (centres undefined) was read as TEAD-YAP inh 2, GPR151 ag 8.2*, MITF primary -5, FBW7 act 0, GPR151 confirm -1 and GPR119 ag -4.
